Laboratory results taken from the supplement of paper PMC12024424.
Where a name gives a salt, the structure may show the parent alone.

Legend:
[1] = system: Staphylococcus aureus Sa2 (MRSA, cystic fibrosis isolate); assay: growth reduction vs untreated control (OD550); higher = stronger antibacterial activity; details: 0.1 mM; 24 h
Procedure: (§1)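 Single-dose screen of the MedChem Express Drug Repurposing Library (0.1 mM, 1% DMSO) against planktonic MRSA S. aureus Sa2 (CF isolate) in TSB in 96-well plates, 37 °C aerobic, 24 h. Assays were run in triplicate and repeated twice.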

[2] = system: Staphylococcus aureus Sa2 (MRSA, cystic fibrosis isolate); assay: growth reduction vs untreated control (viable cell count); higher = stronger antibacterial activity; extreme values may be limits of the assay; details: 0.1 mM; 24 h
Procedure: as §1

| SMILES | growth reduction [1] | growth reduction [2] |
| --- | --- | --- |
| CC1(C)S[C@@H]2[C@H](NC(=O)[C@H](N)c3ccccc3)C(=O)N2[C@H]1C(=O)OCOC(=O)[C@@H]1N2C(=O)C[C@H]2S(=O)(=O)C1(C)C [Sultamicillin (tosylate)] | 100% | 100% |
| O=C(c1ccc(OCCN2CCCCC2)cc1)c1c(-c2ccc(O)cc2)sc2cc(O)ccc12 [Raloxifene (hydrochloride)] | 99.8% | 93% |
| C=CC(=O)Nc1cc(Nc2nccc(-c3cn(C)c4ccccc34)n2)c(OC)cc1N(C)CCN(C)C [Osimertinib (dimesylate)] | – | 100% |
| CSc1ccc2c(c1)N(CCC1CCCCN1C)c1ccccc1S2 (centres undefined) [Thioridazine (hydrochloride)] | 100% | 100% |
| Cc1cccc(/C=N/Nc2cc(N3CCOCC3)nc(OCCc3ccccn3)n2)c1 [Apilimod] | 100% | 93% |
